The values that follow come from PubChem BioAssay AID1224852 (National Center for Advancing Translational Sciences (NCATS), 2016).

Structures are written as SMILES. Results filed as inconclusive are left out. Calls of active or inactive are those of the source. Calls follow the shape of the dose curve; as a rule, active = well fitted curve in the direction sought with a large enough effect (not every such curve was filed as active); inconclusive = small, poorly fitted or top-dose-only effect, or effect the other way, or another doubt; inactive = no such curve, though single readings can be large or run the other way.

The nature of the assay: Cell viability assay for measurement of the protective activity of small molecules against cell death caused by Zika virus infection in human neural progenitor cells (hNPCs). The following applies: hNPC ZIKV-induced death protection, ATP luminescence, 72 h; series mostly up to 46.1 µM. The source says:
National Center for Advancing Translational Sciences [NCATS] Johns Hopkins University School of Medicine Florida State University Assay Overview: Zika virus infection causes cell death in certain cell types including human neural progenitor cells (hNPCs), astrocytes, and astrocytoma cell line (SNB-19). This cell viability assay measures the ATP content (level) in human neural progenitor cells (hNPCs) using a luminescence readout that is proportional to viable cell numbers. Decrease in the luminescence signal after Zika virus infection indicates the cell death caused by Zika virus. Small molecule inhibitors […] the decreased luminescence signal after Zika virus infection, indicating the protective effect of that small molecule on the cell death caused by Zika virus infection. This observed protective effect of small molecules against Zika virus induced cell death may result from inhibition of virus replication or cellular response to the virus infection.
Assay Protocol Summary: The medium for hNPCs consists of DMEM/F12, N2 supplement (ThermoFisher, Cat.# 17502048), NEAA (ThermoFisher, Cat. # 11140050), 2 ug/ml heparin, 2 uM cyclopamine, and B27 (ThermoFisher, Cat. # 17504044). The ATP content assay kit (PerkinElmer, Cat.# 6016731) was used to determine cell viability. The reagent was reconstituted and prepared as described by the manufacturer. Cells were seeded in 384- or 1536-well assay plates and cultured at 37 C with 5% CO2 for 16 to 20 hours. The typical cell seeding density in the 1536-well plate assay is 350 cells/well in 3 ul medium for hNPCs in the tissue cultured treated/PDL coated plates. Compounds were added to cells and incubated for one hour before addition of ZIKV solution to cells (2 FFU/cell). After incubation at 37 C with 5% CO2 for 72 hours, the reagent mixture of the ATP content assay kit was added to each well, followed by incubation at room temperature for 10 minutes. The luminescence intensity of the assay plates was measured using a ViewLux plate reader (PerkinElmer). […] The percentage inhibitions of the decreased cell viability by small molecule inhibitors were then calculated.
Consider `COc1ccc(-c2cc(=S)ss2)cc1`, for which the result was inactive.

`O=C1NC(=O)C(=Cc2ccc(-c3ccc(F)cc3)o2)S1`: the call was inactive.

`O=S(=O)(O)c1ccc2nc(-c3ccccc3)[nH]c2c1`: the compound was called inactive.

For the compound `Cc1nc(-c2ccc(OCC(C)C)c(C#N)c2)sc1C(=O)O`, the outcome was inactive.

For `O=c1oc2cc(O)ccc2s1`, the call was inactive.

For the compound `CCCC(=O)OC[C@@H](OC(=O)CCC)[C@@H](OC(=O)CCC)[C@H](Cn1c2nc(=O)[nH]c(=O)c-2nc2cc(C)c(C)cc21)OC(=O)CCC`, the result was inactive.

Consider `O=C(C=CC=Cc1ccc2c(c1)OCO2)N1CCCCC1`, for which the compound was called inactive.

With `NC1CCC(Nc2nc(Nc3ccc(C(=O)N4CCCCC4)cc3)c3ncn(-c4cccc(F)c4)c3n2)CC1` (stereo not given), the result was inactive.

For `CC(=O)Nc1ccc([C@H](C)C(=O)Nc2ncc(C(C)C)s2)cc1`, the call was inactive.

In the case of `O=C1c2ccccc2C(=O)c2c(NCCc3ccc(O)cc3)ccc(NCCc3ccc(O)cc3)c21`, the compound was classed as inactive.

On to `Cc1oncc1C(=O)Nc1ccc(C(F)(F)F)cc1`, for which the compound was classed as inactive.

As to `Nc1ccc(O)c(C(=O)O)c1`, the call was inactive.

On to `CN(C)c1cc(NC(=O)CNC(C)(C)C)c(O)c2c1C[C@@H]1C[C@H]3[C@H](N(C)C)C(=O)C(C(N)=O)=C(O)[C@@]3(O)C(=O)C1=C2O`, for which the result was inactive.

Consider `COc1cc2nc(-c3ccc(N4CCN(C)CC4)cc3)nc(NCCN3CCOCC3)c2cc1OC`, for which the call was inactive.

Consider `Nc1c(S(=O)(=O)O)cc(Nc2ccc(Nc3nc(Cl)nc(Nc4ccc(S(=O)(=O)O)cc4)n3)c(S(=O)(=O)O)c2)c2c1C(=O)c1ccccc1C2=O`, for which the call was inactive.

`Clc1ccccc1-c1nc(-c2ccncc2)no1`: the compound was called inactive.

For `O=c1c(-c2ccc(O)cc2)coc2cc(OC3O[C@H](CO)[C@H](O)[C@H](O)[C@H]3O)cc(O)c12` (stereo not given in full), the compound was classed as inactive.

As to `COc1ccc(-c2coc3cc(O)ccc3c2=O)cc1`, the compound was called inactive.

Take `COc1ccc2nc(NC(=O)Nc3ccccc3)sc2c1`: the result was inactive.

Regarding `CN(C)c1ccc(/C=C2\C(=O)Nc3ccccc32)cc1`, the compound was called inactive.

In the case of `CCCCC1C(=O)N(c2ccccc2)N(c2ccc(O)cc2)C1=O` (stereo not given), the result was inactive.

As for `O=c1cc(-c2ccccc2)oc2cc(O)c(O)c(O)c12`, the compound was called inactive.

On to `CC(C(=O)O)c1ccc(C(=O)c2cccs2)cc1` (stereo not given), for which the outcome was inactive.

As to `CC=CC[C@@H](C)C(=O)[C@H]1C(=O)N[C@@H](C(C)C)C(=O)N(C)CC(=O)N(C)[C@@H](CC(C)C)C(=O)N[C@@H](C(C)C)C(=O)N(C)[C@@H](CC(C)C)C(=O)N[C@@H](C)C(=O)N[C@H](C)C(=O)N(C)[C@@H](CC(C)C)C(=O)N(C)[C@@H](CC(C)C)C(=O)N(C)[C@@H](C(C)C)C(=O)N1C`, the result was inactive.

In the case of `CCCSc1ccc2nc(NC(=O)OC)[nH]c2c1`, the call was inactive.

Take `Cc1cc(O)c2c(c1)C(=O)c1cc(O)cc(O)c1C2=O`: the compound was classed as inactive.

Take `O=C(O)CCC(=O)c1ccc(-c2ccccc2)cc1`: the compound was classed as inactive.

With `O=c1[nH]nc(Sc2ncc([N+](=O)[O-])s2)n1-c1ccc2c(c1)OCCO2`, the result was inactive.

As for `O=C(O)c1ccccc1Nc1cccc(C(F)(F)F)c1`, the call was inactive.

As for `O=c1c(-c2ccc(O)cc2)coc2cc(O)ccc12`, the result was inactive.

As to `CC1=C(CO)C(=O)O[C@@H]([C@@H](C)[C@H]2CC[C@H]3[C@@H]4C[C@H]5O[C@]56[C@@H](O)C=CC(=O)[C@]6(C)[C@@H]4CC[C@]23C)C1`, the compound was classed as inactive.

`O=C(OCc1ccccc1)c1ccc(O)cc1`: the call was inactive.

Consider `O=C(O)Cc1ccc(-c2ccccc2)cc1`, for which the result was inactive.

Regarding `CC(C)c1ccc2oc3nc(N)c(C(=O)O)cc3c(=O)c2c1`, the outcome was inactive.

Turning to `CCCCCNC(=O)N1CCC(CN(Cc2ccc(Cl)cc2)Cc2ccc([N+](=O)[O-])s2)C1` (stereo not given), the compound was called inactive.

For the compound `CC(=Cc1ccccc1)C=C1SC(=S)N(CC(=O)O)C1=O`, the call was inactive.

For the compound `CCCCCCCCCCCC(=O)[O][Sn]([CH2]CCC)([CH2]CCC)[O]C(=O)CCCCCCCCCCC`, the outcome was inactive.

With `N[C@H](CSC(c1ccccc1)(c1ccccc1)c1ccccc1)C(=O)O`, the compound was classed as inactive.

`CN(C)CCCSc1ccccc1NC(=O)/C=C/c1ccccc1`: the call was inactive.

As for `Oc1ccc(/C=C/c2cc(O)cc(O)c2)cc1`, the result was inactive.
